# Assay outcomes deposited in PubChem by National Center for Advancing Translational Sciences (NCATS).
# Sm TGR block = S. mansoni TGR enzyme inhibition; Q962Y6; purified TGR, DTNB reduction, TNB absorbance 405 nm; Potency, µM (highest dose often 114 µM), usual class: inhibitors; 360,000 tested, 3% active; note: nearly all actives have a fitted effect of over 60% in size
#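 First, TGR (20 nM dispensed) and NADPH were mixed with compound. Second, a 15 min room-temperature incubation followed. Third, further NADPH and then DTNB were added to start the reaction. Finally, TNB absorbance was monitored kinetically.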
# NS1 inh = inhibitors of influenza NS1 protein function | 270,000 tested, 0.4% active | Potency, µM (doses to about 46.1 µM) | AID 2326; calls by dose curve; note: actives are rising curves; nearly all actives have a fitted effect of over 50% in size
#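 In this qHTS, NS1 from influenza A is expressed in budding yeast, where it slows growth. Cells are switched from glucose to 2% galactose medium (pH 6.0, -URA), treated with compound, and growth recovery is read at OD600.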
# Pf growth 48h = P. falciparum growth inhibition at 48 hours (one generation); P. falciparum luciferase growth in erythrocytes, 48 h; Potency, µM (doses to about 28.7 µM), hits mostly inhibitors; 310,000 tested, 5.9% active
#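 Firefly luciferase activity from engineered P. falciparum reports growth; inhibitors lower the luminescent signal. Cultures contained 2% hematocrit erythrocytes at 0.1% final parasitemia.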
# Pf growth 96h = inhibits malaria parasite growth, 96 h. AID 504834. P. falciparum luciferase reporter growth, 96 h. Potency, µM (titrated, usually from 28.7 µM), hits mostly inhibitors. 320,000 tested, 6.9% active
#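 Two parasite generations (96 h, 37 C, 5% CO2) of compound exposure in infected erythrocytes (0.05% parasitemia, 2% hematocrit). Luciferase-reporter P. falciparum; decreased luminescence indicates inhibited growth, aimed at apicoplast-acting delayed death.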
# AMA1-RON2 inh = AMA1-RON2 (P. falciparum) interaction inhibition | Potency, µM (titrated, usually from 58.2 µM), actives largely listed as inhibitors | AlphaScreen AMA1-biotinylated RON2 peptide binding | 360,000 tested, 0.2% active; note: nearly all actives have a fitted effect of over 45% in size
#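 AMA1 (3D7) with his tag at 25 nM final met compounds first, then biotinylated RON2 peptide at 25 nM; detection used donor plus acceptor beads, 10 µg/mL apiece, read by AlphaScreen after 30 min at room temperature.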
# Hits are given with their value; . = inactive; ? = inconclusive; / = no result given; ! = not confirmed by another sample; [ ] = dose if it differs, or a comment. In the library only some 11% were active in any assay of this set; here they are far more common. Unless noted, calls come from the whole dose curve; as a rule, active = well fitted curve in the direction sought with a large enough effect; inconclusive = small, poorly fitted or top-dose-only effect, or another doubt; inactive = no such curve, though single readings can be large; an effect the other way counts as inactive or inconclusive.
SMILES,Sm TGR block,NS1 inh,Pf growth 48h,Pf growth 96h,AMA1-RON2 inh
Cc1c(C(=O)O)oc2c1C(O)CC(C)(C)C2 (stereo not given),.,.,.,.,.
O=C(Nc1ccccc1N1CCN(C(=O)c2ccccc2)CC1)c1ccc(Br)o1,.,.,.,9.3µM,.
COCC(=O)N1CCC(Oc2ccc(C(=O)NCCc3ccncc3)cc2)CC1,.,.,.,.,.
CC(C)=CCN1CCN(Cc2cccn2-c2nccs2)CC1CCO (stereo not given),.,.,.,10.4µM,.
O=C(Nc1ccc(-c2nc3cc(Cl)ccc3c(=O)o2)cc1)c1ccco1,.,.,.,?,.
CN(C)c1ccsc1C(=O)NNS(=O)(=O)c1ccc(Cl)cc1,/,/,/,/,.
CC1CC(C)CN(C(=O)COC(=O)c2cc3ccccc3oc2=O)C1 (stereo not given),/,/,/,/,.
CCOC(=O)c1ccc(N2C(=O)c3n[nH]c(C)c3C2c2ccccc2)cc1 (stereo not given),.,.,?,?,.
CC(Oc1ccc(F)cc1)C(=O)Nc1cc(S(=O)(=O)N2CCOCC2)ccc1N1CCCC1 (stereo not given),.,.,.,?,.
COc1ccc(S(=O)(=O)Nc2ccccc2OC)cc1C,?,.,.,.,.
COc1ccc(C(=O)Nc2cccc(-c3cn4ccsc4n3)c2)c(OC)c1,.,/,/,/,/
COc1ccccc1C1CC(=O)NC(C)=C1C(=O)OC(C)C (stereo not given),.,.,.,.,.
CC(C)CCNC(=O)c1onc(CSc2ccncc2)c1C(=O)NCCC(C)C,.,.,.,.,.
Cc1sc(NC(=O)c2ccco2)c(CN2CCC(C)CC2)c1C,.,.,/,?,.
COC1(NC(=O)c2ccccc2)C(C)=CC(=O)C=C1C,25.1µM,/,.,.,.
O=C(Cn1nnc(-c2ccc(CN3CCOCC3)cc2)n1)N1CCCc2ccccc21,.,.,?,2.6µM,.
CCOC(=O)c1cc2c(=O)n3ccccc3nc2n(CC2CCCO2)c1=NC(=O)c1cccc(C(F)(F)F)c1 (stereo not given),.,/,/,/,/
Cc1cccc(N(Cc2ccccc2)C(=O)Cc2ccc(S(=O)(=O)N3CCOCC3)s2)c1,.,/,13µM,?,.
CC(=O)Nc1ccc(OCC(O)Cn2nc(C)c(C)c2C)cc1 (stereo not given),.,.,.,10µM,.
COc1ccc(N2CCN(C(c3nnnn3C3CCCC3)C(C)C)CC2)cc1 (stereo not given),.,.,.,.,.
O=C(NCc1ccccn1)C1CCCN(Cc2cnn(-c3ccccc3)c2-n2cccc2)C1 (stereo not given),.,.,?,.,.
COc1ccccc1CNC(=O)[C@H](C)NC(=O)C1CCN(C(=O)[C@H](CCSC)NC(=O)OC(C)(C)C)CC1,.,.,?,.,.
CCCCSc1nnc2c(n1)OC(c1ccc(Br)s1)N(C(C)=O)c1ccccc1-2 (stereo not given),.,/,/,/,/
CN(CCc1ccccc1)C(=O)CCc1nnc(Cc2ccc3c(c2)OCO3)o1,?,.,?,?,.
CO[C@@H](COC(N)=O)C1=C(N2CC2)C(=O)C(C)=C(N2CC2)C1=O,/,/,0.6µM,0.54µM,/
SMILES,Sm TGR block,NS1 inh,Pf growth 48h,Pf growth 96h,AMA1-RON2 inh
Cc1nc(N2CCN(S(=O)(=O)c3ccccc3)CC2)c2c3c(sc2n1)CC(C)CC3 (stereo not given),.,.,?,10µM,.
Cc1nn2c(C(F)(F)F)c3c(nc2c1-c1ccccc1)CCC3,/,.,.,.,.
Cc1ccccc1C(=O)NC1CCN(CC(=O)Nc2ccccc2Cl)CC1,.,.,.,0.93µM,.
CSCCC(NC(=O)c1ccccc1Cl)C(=O)N1CCN(C(C)=O)CC1 (stereo not given),.,/,?,.,.[11.6 µM]
O=C1NCC(O)=C1C=NCCCO,.,.,.,?,.
O=C(Nc1ccc(N2CCN(C(=O)c3ccco3)CC2)cc1)c1ccc(Br)cc1,.,.,?,?,.
C=C1C(=O)C=C2CN(C(=O)c3ccccc3)[C@@](Cc3ccc(F)cc3)(C(=O)OC)[C@@H]12,10µM,.,?,?,.
COCCNC(=O)c1c[nH]c2ccc(S(=O)(=O)N3CCc4ccccc43)cc2c1=O,.,/,?,.,.
CN(C)c1cccc(C(=O)OCc2cc(=O)oc3cc(O)ccc23)c1,.,.,11.7µM,/,.
COc1ccccc1C(=O)NC(CCSC)C(=O)N1CCC(Cc2ccccc2)CC1 (stereo not given),.,/,15µM,?,?
CN=C1N(C)C[C@@H]2[C@@H]3C(=O)N(Cc4ccccc4)C(=O)[C@@H]3[C@](Cc3ccccc3)(C(=O)OC)N12,/,/,/,/,.
CCCNC1=C(N(C(C)=O)c2cccc(F)c2)C(=O)c2ccccc2C1=O,.,.,.,.,.
Cc1ccc(N2C(=O)N(CC(=O)Nc3cccc(Cl)c3)C(=O)C2C)cc1 (stereo not given),.,/,.,.,.
Cc1cc(N2CCOCC2)nc2ccc(NC(=O)CCC(=O)N3CCN(c4ccc(F)cc4)CC3)cc12,.,.,?,?,.
CCOc1ccc(OCCC(=O)Nc2cccc(S(=O)(=O)N3CCCC3)c2)cc1,.,/,?,14.7µM,.
Cc1ccccc1OCC(=O)Nc1ccc(OCc2cc(=O)n3ccsc3n2)cc1,.,/,/,/,/
CC1CCN(C(=O)CN2CCSc3ccc(S(=O)(=O)N(C)C)cc32)CC1,.,/,/,/,/
Oc1ccc(CNCc2ccc3c(c2)OCO3)c2cccnc12,5.6µM,/,8.3µM,?,/
CCOCc1cc(CN2CCC(CCC(=O)NC3CC3)CC2)ccc1OC,.,.,.,9.28µM,.
O=C(c1ccco1)N1CCN(C2CC(=O)N(c3ccccc3)C2=O)CC1 (stereo not given),50.1µM,.,/,.,.
O=C(NC(=O)C(F)(F)F)Nc1ccc(S(=O)(=O)Nc2nccs2)cc1,.,.,.,?,.
O=C(NCc1ccccc1)c1sc(=S)n2c1[nH]c(=O)c1ccccc12,.,.,.,13.1µM,.
CC(C)c1ccc(C2C3=C(CC(C)(C)CC3=O)NC3=C2C(=O)c2ccccc23)cc1 (stereo not given),.,?,9.3µM,6.6µM,?
COc1ccc(C2c3ccc4ccccc4c3Oc3ncn(CCCN(C)C)c(=N)c32)cc1 (stereo not given),.,.,1.65µM,1.65µM,.
COc1ccc(C(=O)Nc2ccnn2C2CCN(CCC(C)c3ccc(C)o3)CC2)cc1 (stereo not given),?,.,.,.,.
SMILES,Sm TGR block,NS1 inh,Pf growth 48h,Pf growth 96h,AMA1-RON2 inh
Cc1cc(C)nc(-n2ncc3c2CC(c2cccc(Cl)c2)CC3=O)n1 (stereo not given),.,/,?,4.1µM,.
CCN(C(=O)CN1CCN(c2ccc(O)cc2)CC1)c1c(N)n(Cc2ccccc2)c(=O)[nH]c1=O,?,.,?,4.7µM,.
CN(C)S(=O)(=O)c1cccc(C(=O)N2CCc3ccccc32)c1,.,.,.,/,.
O=C(Nc1nc2c(s1)CN(Cc1ccccc1)CC2)c1cccc(S(=O)(=O)N2CCc3ccccc32)c1,.,.,?,8.3µM,.
O=C(NC1CCCCC1)c1cc(S(=O)(=O)N2CCOCC2)c(Cl)cc1Cl,.,.,.,?,.
COc1cccc(-n2nc(C#N)c(Cl)cc2=O)c1,2.5µM,.,.,.,.
CCOc1ccccc1NC(=O)C(OC(=O)c1ccc(CC)cc1)c1ccccc1 (stereo not given),.,.,?,?,.
